In PubChem BioAssay (NCI):
This is part of a sample that, as a whole, favours compounds with a hit. Of some 83,000 tested, about 20% had one in any assay.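 Interpretation: 100, growth as untreated; towards 0, rising growth inhibition; 0, no net growth; 0 to -100, cell death. Compounds scoring below 10 were considered active.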 Unmarked numbers belong to inactive results. The source made the active and inactive calls.

These compounds were tested on SNB-75 CNS (assay: NCI-60 one-dose screen, 48 h (100 = growth as untreated, 0 = no growth, -100 = all killed)). Details: 10 µM unless noted.
Description: Growth inhibition of the SNB-75 human tumor cell line is measured as a screen for anti-cancer activity. Cells are grown in 96 well plates and exposed to the test compound for 48 hours. Compounds are tested at a single concentration, which is 10^-5 M for most compounds. The reported endpoint is percent growth (GI% or GIPRCNT), where numbers from 0 - 100% represent growth inhibition, and numbers from -100% - 0 represent cell death. For example, a value of 40 represents 60% growth inhibition. A value of 0 means no net growth occurred over the course of the experiment. A value of -40 indicates 40% of cells at the beginning of the experiment died by the end of the experiment. A value of -100 means all cells are dead at the end of the experiment.
NCI-60 Human Tumor Cell Lines Screen was performed using the standard one-dose NCI protocol, which is described in more detail at https://dtp.cancer.gov/discovery_development/nci-60/default.htm.
Compounds with GIPRCNT values below 10 were considered active. Activity score was based on GIPRCNT using the following formula: […]
Score is 0 for GIPRCNT values of 100 or above, 50 for GIPRCNT values of 0, and 100 for GIPRCNT values of -100.

SMILES | growth
O=C1C(SCCO)=C(SCCO)C(=O)N1c1ccc(-c2ccccc2)cc1 | 71.9%
O=C(Nc1ccccc1F)Nc1ccccc1Cl | 85.7%
Cc1ccc(-c2cn3cc([N+](=O)[O-])ccc3n2)cc1 | 77.5%
CCOc1ccc(NC(=O)Nc2cc(C(C)C)ccc2C)cc1 | 19.5%
Cc1ccc(NC(=O)CN2CCOCC2)cc1Cl | 97.4%
CCOc1cccc(Nc2nc(N)nc3[nH]c4ccc(O)cc4c23)c1 | 46.1%
O=[N+]([O-])c1ccc(NS(=O)(=O)c2cc(Cl)ccc2Cl)c2ccccc12 | 60.6%
CCNc1cc(S(=O)(=O)O)ccc1C | 99.4%
O=S(=O)(O)c1ccc(F)cc1 | 101%
O=C(NCCNc1nccc(-c2c(-c3cccc(O)c3)nc3sccn23)n1)c1cc(N2CCOCC2)cc(C(F)(F)F)c1 | 83.2%
COc1ccc2c(c1)/C(=C/c1c(-c3cc(OC)c(OC)c(OC)c3Br)nc3sccn13)C(=O)N2 | 109%
Cc1[nH]c2ccc(F)cc2c1CCNC(=O)C1CCN(C(=O)c2ccc(-c3ccccc3)cc2)CC1 | 49.1%
Oc1ccccc1/C=N/c1ccccn1 | 98%
Cc1cn(-c2nc3c(c(NCc4ccccc4)n2)COCC3)c2cccc(C(N)=O)c12 | 107% [0.5 µM]
CC(C)C(=O)Nc1nc2c(s1)CCCc1ccn(S(=O)(=O)c3ccccc3)c1-2 | 89.4%
CC(C)[C@@H]1NC(=O)[C@]2(C)CSC(=N2)c2ccnc(c2)CNC(=O)C[C@@H](/C=C/CCS)OC1=O | 25.8%
O=C(NCCNc1nccc(-c2c(-c3cccc(O)c3)nc3sccn23)n1)Nc1cc(C(F)(F)F)cc(C(F)(F)F)c1 | 66.1%
NC(=S)NNC1CCCCC1 | 91.5%
COc1cc(NC(C)CCCN2C(=O)c3ccccc3C2=O)c2nc(C)ccc2c1OC (stereo not given) | 82.6%
COc1ccc(-c2nn(-c3ccc(NC(=O)Nc4cc(C(F)(F)F)cc(C(F)(F)F)c4)cc3)cc2-c2ccncc2)cc1Cl | 34.4%

SMILES | growth
CNCCCOc1c(Br)cc(CCNC(=O)/C(Cc2cc(Br)c(OC)c(Br)c2)=N/O)cc1Br | 8.28% (active)
O=C(Cn1c2ccccc2c2ccncc21)N/N=C\c1ccc2ccccc2c1 | 3.82% (active)
CCN1CCN(Cc2ccc(NC(=O)Nc3cccc(-n4ccc5c(NC(=O)c6ccccc6)nccc54)c3)cc2C(F)(F)F)CC1 | 80.2%
COc1ccc(-c2nn(-c3ccc(NC(=O)c4ccc(Cl)c(C(F)(F)F)c4)cc3)cc2-c2ccncc2)cc1Cl | 31.1%
CCc1cccc(C)c1NC(=O)c1sc2nc3c(cc2c1N)CCCCC3 | 6.57% (active)
C=C(C)[C@@H]1C/C=C(\COC(=O)[C@H](OC(C)=O)C(NC(=O)c2ccccc2)c2ccccc2)CC[C@H]2O[C@]2(C)CC/C=C(\C)CC1 (stereo not given in full) | 57.5% [5 µM]
O=c1c2ccccc2sc2c(NCCN3CCOCC3)nc3ccccc3c12 | 42.8%
Nn1c(SCC(=O)Nc2cc(Cl)c(Cl)cc2Cl)nnc1-c1cc(F)c(Cl)cc1Cl | 106%
COc1ccc2c(-c3ccc(F)cc3)c(C#N)c(=NC(C)=O)oc2c1 | 34%
CCc1c(C)c2cc(-n3c(-c4ccc(OC)cc4)csc3=N)c(O)c(C)c2oc1=O | -2.92% (active)
N#Cc1c(N)nc(Cl)c(C#N)c1C(=O)c1ccccc1 | 50%
COc1ccc(NC(=O)COCCOCCNC[C@@H]2C(=O)O[C@H]3[C@H]2CC/C(COC(=O)OC/C2=C/CC[C@@]4(C)O[C@H]4[C@H]4OC(=O)[C@@H](CN(C)C)[C@@H]4CC2)=C\CC[C@@]2(C)O[C@@H]32)c(O)c1C(N)=O | 84.1%
O=c1[nH]ccc2nc(N3CCC(O)CC3)nc(Nc3cccc(C(F)(F)F)c3)c12 | 87.1%
O=C(Nc1ccc(Cl)c(Cl)c1)Nc1ccc(Cl)c([N+](=O)[O-])c1 | 16.2%
O=C(O)c1ccc2nc(-c3ccc(OCCCCCOc4ccc(-c5nc6ccc(C(=O)O)cc6[nH]5)cc4)cc3)[nH]c2c1 | 96%
COc1ccc2c(c1)C(=O)/C(=C/c1cccc(OCC(=O)c3ccccc3)c1)O2 | -8.04% (active)
CC(=O)CC/C=C(\C)[C@H](O)[C@H](C)C(=O)O[C@H]1C[C@H](C)C=C2C=C[C@@]3(C)O[C@@H](O)CC(=O)[C@]3(C)[C@H]21 | -85.3% (active)
Cc1nccc2c3ccc(OCc4cn(-c5ccc(Br)cc5)nn4)cc3n(CCCc3ccccc3)c12 | 26.7%
CC1(C)N=C(N)N=C(N)N1c1ccc(OCC(=O)Nc2ccccc2)c(Cl)c1 | 82.3%
COc1ccc(/C(=C/c2cc(OC)c(OC)c(OC)c2)[N+](=O)[O-])cc1 | 49.2%
